Screening results deposited in PubChem by Sanford-Burnham Center for Chemical Genomics.
This excerpt belongs to a sample that is enriched for hits.
ER stress death: ER stress cell death inhibition; relative survival (cellular ATP), % at 15 µg/mL (by protocol); 0.33% of 48,000 active; CSM14.1 thapsigargin ER stress survival, ATP luminescence;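 active = survival measured by cellular ATP above 50% at 15 µg/ml in the first screen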;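 note: cell death triggered by about 15 µM thapsigargin; ATP read 24 h after thapsigargin was added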
Each line names hits and unclear results; the compound was inactive in the other large screens.

CCN1C(=O)c2cccc3c(NC(=O)c4ccc(Oc5ccccc5)cc4)ccc1c23	none
O=C1CCCC2=C1C(c1cccs1)Nc1ccc(C(=O)c3ccccc3)cc1N2 (stereo not drawn)	none
COc1ccc(C2CC(=O)C3=C(C2)Nc2ccccc2NC3c2ccc(F)cc2)cc1OC (stereo not drawn)	none
NC1=NC(=O)/C(=C/c2ccc(OC(=O)c3ccco3)cc2)S1	none
COc1ccc(C2C(C(=O)c3ccccc3)C(=O)CC(C)(O)C2C(=O)c2ccccc2)cc1 (stereo not drawn)	ER stress death 58
COc1cccc(NC(=O)CCN2C(=O)/C(=C/c3ccc(C)cc3)SC2=S)c1	none
O=[N+]([O-])c1cccc(/C=N\N2CCN(C(c3ccccc3)c3ccccc3)CC2)c1	ER stress death 52
CC(C)(C)NC(=O)c1cc(NC(=O)Cc2ccccc2)cc(NC(=O)Cc2ccccc2)c1	ER stress death 73
Cc1cc(C)nc(/N=C(/N)N2CCCc3ccccc32)n1	none
COc1cc(C2CC(=O)NC(SCc3ccccc3)=C2C#N)ccc1O (stereo not drawn)	none
COc1ccc(C2CC(=O)C3=C(C2)Nc2ccccc2NC3c2c(Cl)cccc2Cl)cc1 (stereo not drawn)	none
COc1ccc(C(=O)N/C(=C\c2ccccc2)C(=O)NCCCN(C)C)cc1	none
CCN1C(=O)/C(=C\C=C\c2cccc([N+](=O)[O-])c2)SC1=S	none
O=Cc1cccc(OCc2ccccc2F)c1	none
CCOc1ccc(-c2cc(C(=O)N/N=C/C=C/c3ccccc3)[nH]n2)cc1	none
COc1ccccc1C(=O)N1CCN(Cc2ccccc2[N+](=O)[O-])CC1	none
O=[N+]([O-])c1ccc(CSc2nnc(-c3ccncc3)n2-c2ccccc2)cc1	none
CC(C)(C)C1CCc2c(sc(NC(=O)C3CCCO3)c2C#N)C1 (stereo not drawn)	none
O=C(C(c1ccccc1)c1ccccc1)N1CCN(Cc2ccccc2[N+](=O)[O-])CC1	ER stress death 91.5
CCOc1ccc(C(=O)Nc2ccc(Cc3ccncc3)cc2)cc1Cl	none
COc1ccccc1CNC(=O)c1ccc(C)cc1	none
COc1ccc(CCNC(=O)/C(=C/c2ccc(Cl)cc2)NC(=O)c2ccc(C)cc2)cc1OC	none
O=C1S/C(=C\c2ccc(-c3ccc([N+](=O)[O-])cc3)o2)C(=O)N1c1ccccc1	none
CCOc1ccc(S(=O)(=O)N(CC(=O)Nc2ccccc2CC)c2ccc(C)cc2)cc1	none
